Results from PubChem BioAssay (Tox21).
Results filed as inconclusive are left out. Activity calls are given as the source filed them. Unless noted, calls come from the whole dose curve; as a rule, active = well fitted curve in the direction sought with a large enough effect in the repeat runs; inconclusive = weak or mixed curves; inactive = no such curve, though single readings can be large; an effect the other way counts as inactive or inconclusive.

Legend:
[1] = target: Thyrotropin receptor (Homo sapiens) (UniProt P16473); assay: qHTS assay to identify small molecule agonists of the thyroid stimulating hormone receptor (TSHR) signaling pathway (AID 1224843; calls by dose curve; note: nearly all actives have a fitted effect of over 45% in size)
How it was run: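 TSHR-expressing HEK293 cells (800 per well) were exposed to compounds for 30 min at room temperature. cAMP was then detected by HTRF competition with cAMP-d2 and anti-cAMP cryptate, read after 1 h at room temperature. Fifteen concentrations, triplicate.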

[2] = qHTS assay to identify small molecule agonists of the hypoxia (HIF-1) signaling pathway - cell viability counter screen (AID 1224844; calls by dose curve; note: nearly all actives have a fitted effect of over 50% in size)
How it was run: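 HRE-bla ME-180 cells, 2,000/well in 0.5% dialyzed FBS medium, treated 17 h at 37C with compounds. Viability read in the same wells as the bla reporter, by CellTiter-Glo luminescence after 30 min at room temperature.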

[3] = qHTS assay to identify small molecule agonists of H2AX (AID 1224845; active = well fitted activation curve with a large enough effect in the signal ratio in the repeat runs, not every such curve was filed as active; the % refers to the signal ratio; note: potency is the fitted concentration of half-maximal effect)
How it was run: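 Wild-type CHO-K1 cells plated overnight, then exposed 3 hr at 37C to compounds at 15 concentrations (0.76% DMSO). Lysed, then HTRF anti-pH2AX(S139)-cryptate/anti-H2AX-d2 detection after 24 hr at room temperature; emissions 665 and 620 nm.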

[4] = qHTS assay to identify small molecule agonists of the hypoxia (HIF-1) signaling pathway (AID 1224846; active = well fitted activation curve with a large enough effect in the signal ratio in the repeat runs, not every such curve was filed as active; the % refers to the signal ratio)
How it was run: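 HRE-bla ME-180 beta-lactamase reporter cells in medium with 0.5% dialyzed FBS, pre-incubated 5 h then exposed to compounds 17 h at 37C, 5% CO2; reporter induction read with CCF4-AM FRET substrate.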

[5] = qHTS assay to identify small molecule agonists of H2AX - cell viability counter screen (AID 1224847; calls by dose curve; note: top concentration of the series differs between compounds; nearly all actives have a fitted effect of over 30% in size)
How it was run: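 After overnight plating of 1000 CHO-K1 cells per well, a 15-concentration compound series was applied for 3 hr at 37C. Luminescence from CellTiter-Glo, read following 30 min at room temperature, reflected cell viability.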

[6] = qHTS RealTime-Glo MT Cell Viability Assay in HepG2 cells - 24 hour (AID 1224867); note: nearly all actives have a fitted effect of over 50% in size
How it was run: (§1)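 HepG2 cells were seeded at 600 cells/well together with NanoLuc luciferase and a cell-permeant prosubstrate, preincubated 5 h at 37 C/5% CO2, then pin-dosed with compounds in DMSO. Nonlytic luminescence from viable cells was read at each time point.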

[7] = qHTS RealTime-Glo MT Cell Viability Assay in HEK293 cells - 32 hour (AID 1224868); note: nearly all actives have a fitted effect of over 50% in size; note: potency is the fitted concentration of half-maximal effect
How it was run: (§2)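 HEK293 cells were seeded at 600 cells/well together with NanoLuc luciferase and cell-permeant prosubstrate, preincubated 5 h at 37 C/5% CO2, then given compound in DMSO by pintool. Luminescence from viable-cell prosubstrate reduction was read repeatedly over 40 h.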

[8] = A CellTox Green Cytotoxicity Assay to monitor cytotoxicity in HEK293 cells - 0 hour (AID 1224869); note: nearly all actives have a fitted effect of over 50% in size
How it was run: (§3)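 HEK293 cells, 600/well, were preincubated 5 hours and then exposed to compounds at 37 C for up to 40 hours. A cell-impermeant cyanine dye staining dead-cell DNA was read by fluorescence at 0, 8, 16, 24, 32 and 40 h time points.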

[9] = qHTS RealTime-Glo MT Cell Viability Assay in HepG2 cells - 40 hour (AID 1224870); note: nearly all actives have a fitted effect of over 50% in size
How it was run: (§4)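 HepG2 cells mixed with RealTime-Glo MT reagents (NanoLuc plus cell-permeant prosubstrate) were seeded at 600 cells/well, incubated 5 h at 37 C/5% CO2, then pinned with compounds in DMSO; nonlytic luminescence tracked viability during 40 h treatment.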

[10] = A CellTox Green Cytotoxicity Assay to monitor cytotoxicity in HEK293 cells - 40 hour (AID 1224871); note: nearly all actives have a fitted effect of over 45% in size
How it was run: as §3

[11] = qHTS RealTime-Glo MT Cell Viability Assay in HEK293 cells - 16 hour (AID 1224872); note: nearly all actives have a fitted effect of over 50% in size; note: potency is the fitted concentration of half-maximal effect
How it was run: as §2

[12] = qHTS RealTime-Glo MT Cell Viability Assay in HepG2 cells - 8 hour (AID 1224873); note: nearly all actives have a fitted effect of over 55% in size
How it was run: as §4

[13] = qHTS RealTime-Glo MT Cell Viability Assay in HEK293 cells - 40 hour (AID 1224874); conditions: RealTime-Glo luminescence; max response: stronger effect = lower value; note: nearly all actives have a fitted effect of over 50% in size; note: potency is the fitted concentration of half-maximal effect
How it was run: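 600 cells/well were plated with the nonlytic NanoLuc/prosubstrate reagent, pre-incubated 5 h, then given 23 nL of compound in DMSO. Incubation at 37 C for 40 h, with luminescence from viable-cell-reduced substrate read repeatedly from 0 h.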

[14] = A CellTox Green Cytotoxicity Assay to monitor cytotoxicity in HEK293 cells - 24 hour (AID 1224875); note: nearly all actives have a fitted effect of over 45% in size
How it was run: as §3

[15] = A CellTox Green Cytotoxicity Assay to monitor cytotoxicity in HepG2 cells - 16 hour (AID 1224876); note: nearly all actives have a fitted effect of over 45% in size
How it was run: (§5)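 HepG2 cells, 600/well, preincubated 5 h with CellTox Green dye, then exposed to Tox21 compounds in DMSO at 37 C for up to 40 h. Dead-cell DNA fluorescence read at the indicated time point.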

[16] = qHTS RealTime-Glo MT Cell Viability Assay in HepG2 cells - 32 hour (AID 1224877); note: nearly all actives have a fitted effect of over 55% in size
How it was run: as §1

[17] = A CellTox Green Cytotoxicity Assay to monitor cytotoxicity in HepG2 cells - 24 hour (AID 1224878); note: nearly all actives have a fitted effect of over 45% in size
How it was run: as §5

[18] = A CellTox Green Cytotoxicity Assay to monitor cytotoxicity in HepG2 cells - 40 hour (AID 1224879); note: nearly all actives have a fitted effect of over 40% in size
How it was run: as §5

[19] = qHTS assay to identify small molecule antagonists of the estrogen related receptor (ERR) signaling pathway from Tox21 library (AID 1224848); note: nearly all actives have a fitted effect of over 50% in size; note: potency is the fitted concentration of half-maximal effect
How it was run: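 Cells: ERR line, 2,000/well; 6 h preincubation 37 C/5% CO2. Cpd in DMSO via pin tool; 18 h, 37 C. ONE-Glo, 30 min RT, luminescence.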

[20] = qHTS assay to identify small molecule agonists of the estrogen related receptor (ERR) signaling pathway from Tox21 library (AID 1224849; calls by dose curve; note: nearly all actives have a fitted effect of over 15% in size); conditions: ERR reporter cell line, ONE-Glo luciferase, 18 h; at 92.4 µM (top of the series) unless noted
How it was run: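 ERR reporter cells (NTP line) pre-incubated 6 hours at 37 C, then exposed to compounds for 18 hours at 37 C. ONE-Glo luciferase luminescence was read after 30 minutes at room temperature.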
% is set by controls: 0 for no effect and ±100 for the full control effect.

Thyrotropin receptor (Homo sapiens), sequence (P16473 whole entry, looked up): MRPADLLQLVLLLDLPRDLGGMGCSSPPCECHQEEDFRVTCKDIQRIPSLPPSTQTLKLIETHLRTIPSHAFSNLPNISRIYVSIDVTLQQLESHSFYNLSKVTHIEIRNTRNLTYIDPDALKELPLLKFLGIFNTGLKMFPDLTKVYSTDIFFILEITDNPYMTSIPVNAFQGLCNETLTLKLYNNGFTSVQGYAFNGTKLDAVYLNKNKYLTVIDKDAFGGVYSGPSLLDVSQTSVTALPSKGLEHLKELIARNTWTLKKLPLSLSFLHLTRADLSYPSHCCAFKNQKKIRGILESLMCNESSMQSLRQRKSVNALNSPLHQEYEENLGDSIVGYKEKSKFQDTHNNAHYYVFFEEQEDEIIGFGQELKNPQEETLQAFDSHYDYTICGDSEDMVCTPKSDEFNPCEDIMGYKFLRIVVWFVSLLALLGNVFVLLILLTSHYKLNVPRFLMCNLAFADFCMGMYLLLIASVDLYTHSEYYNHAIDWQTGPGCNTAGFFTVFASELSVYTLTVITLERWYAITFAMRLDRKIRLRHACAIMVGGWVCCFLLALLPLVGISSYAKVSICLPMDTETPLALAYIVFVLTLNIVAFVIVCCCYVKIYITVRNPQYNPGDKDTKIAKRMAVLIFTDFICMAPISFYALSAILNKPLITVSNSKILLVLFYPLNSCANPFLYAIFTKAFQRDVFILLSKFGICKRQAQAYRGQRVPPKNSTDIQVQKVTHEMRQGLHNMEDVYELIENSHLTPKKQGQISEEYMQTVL

CCCCOC(=O)CCS
inactive: Potency [1] | Potency [2] | Potency [3] | outcome [4] | Potency [5] | Potency [6] | Potency [7] | Potency [8] | Potency [9] | Potency [10] | Potency [11] | Potency [12] | max response [13] 5.96% | Potency [14] | Potency [15] | Potency [16] | Potency [17] | Potency [18]

CCCCCC=CCC=CCCCCCCCC(=O)OCC
inactive: Potency [1] | Potency [2] | outcome [4] | Potency [5] | Potency [6] | Potency [7] | Potency [8] | Potency [9] | Potency [10] | Potency [11] | Potency [12] | max response [13] -1.44% | Potency [14] | Potency [15] | Potency [16] | Potency [17] | Potency [18]
active: Potency [3] 55.2 µM

CC(=O)OCC(=O)[C@H]1CC[C@H]2[C@@H]3CCC4=CC(=O)CC[C@]4(C)[C@H]3CC[C@]12C
inactive: Potency [1] | Potency [2] | Potency [3] | outcome [4] | Potency [5] | Potency [8] | Potency [9] | Potency [12] | Potency [14] | Potency [15] | Potency [16] | Potency [17] | Potency [18]
active: Potency [19] 21.1 µM

CCCC1C(CC)=CC(CC)=CN1c1ccccc1 (stereo unspecified)
inactive: Potency [1] | Potency [2] | Potency [3] | outcome [4] | Potency [5] | activity change, positive = activation [20] -47.2% | Potency [8] | Potency [9] | Potency [10] | Potency [12] | Potency [14] | Potency [15] | Potency [16] | Potency [17] | Potency [18]
active: Potency [19] 43.3 µM | Potency [7] 13.8 µM | Potency [11] 15.5 µM | Potency [13] 13.8 µM

O=C(/C=C/c1ccccc1)OCCCc1ccccc1
inactive: Potency [1] | Potency [2] | Potency [3] | outcome [4] | Potency [5] | Potency [19] | Potency [7] | Potency [8] | Potency [9] | Potency [10] | Potency [11] | Potency [12] | max response [13] -1.1% | Potency [14] | Potency [15] | Potency [17] | Potency [18]

CC(=O)Oc1ccc2c(c1)CC[C@@H]1[C@@H]2CC[C@]2(C)[C@@H](O)CC[C@@H]12
inactive: Potency [1] | Potency [2] | Potency [3] | outcome [4] | Potency [5] | activity change, positive = activation [20] -29.3% [at 42.5 µM] | Potency [6] | Potency [8] | Potency [9] | Potency [12] | Potency [14] | Potency [15] | Potency [16]
active: Potency [7] 9.52 µM | Potency [13] 16.9 µM
